The supplement of paper PMC10849652
The full data set covers some 7,900 targets. This sample favours those with a hit. About 0.6% of all pairs of compound and target were hits.

compound: COC(=O)N[C@@H](C)CNc1nccc(-c2cn(C(C)C)nc2-c2cc(Cl)cc(NS(C)(=O)=O)c2F)n1 [encorafenib]; assay: log2 fold change, soluble protein after heating vs DMSO (PISA); higher = thermal stabilisation; K562 cells, 10 uM, 30 min; active = over 0.2 and 3.5 SD of the protein, either way, in both replicates (recomputed)
How it was run: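 K562 cells at 2×10^6 cells/mL were treated with 10 μM compound for 30 min. Aliquots were heated for 3 min across 48°C-58°C, pooled, and extracted in PBS with 0.5% NP-40 at 4°C; soluble protein was the supernatant after 21,000xg for 90 min. Soluble protein was quantified by TMTpro 16plex LC-MS/MS with channel sums equalised, and reported as log2 fold change in thermal stability against DMSO controls, with values from duplicates.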

UniProt Q8NEF9, sequence (Q8NEF9 whole entry, looked up): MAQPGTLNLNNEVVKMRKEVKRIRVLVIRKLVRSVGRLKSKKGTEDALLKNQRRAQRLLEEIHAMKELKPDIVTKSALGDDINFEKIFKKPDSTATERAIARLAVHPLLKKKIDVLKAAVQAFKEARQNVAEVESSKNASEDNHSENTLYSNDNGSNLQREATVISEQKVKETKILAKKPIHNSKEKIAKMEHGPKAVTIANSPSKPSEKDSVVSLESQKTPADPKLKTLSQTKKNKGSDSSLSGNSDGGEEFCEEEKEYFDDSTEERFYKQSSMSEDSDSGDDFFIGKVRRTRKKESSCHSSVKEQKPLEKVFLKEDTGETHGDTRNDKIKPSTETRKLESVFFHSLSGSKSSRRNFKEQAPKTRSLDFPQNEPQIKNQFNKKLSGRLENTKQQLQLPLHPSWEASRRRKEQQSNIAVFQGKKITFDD
UniProt Q96DI7, sequence (Q96DI7 whole entry, looked up): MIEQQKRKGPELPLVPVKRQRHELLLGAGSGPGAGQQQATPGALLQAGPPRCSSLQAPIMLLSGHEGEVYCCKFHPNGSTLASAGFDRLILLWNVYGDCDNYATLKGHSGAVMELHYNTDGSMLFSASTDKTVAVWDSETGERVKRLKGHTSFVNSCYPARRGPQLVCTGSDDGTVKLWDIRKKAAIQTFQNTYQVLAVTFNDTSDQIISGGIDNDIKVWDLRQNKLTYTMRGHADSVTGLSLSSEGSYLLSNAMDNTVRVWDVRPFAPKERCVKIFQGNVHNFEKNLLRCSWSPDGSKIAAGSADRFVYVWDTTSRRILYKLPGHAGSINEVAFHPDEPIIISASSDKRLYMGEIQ
UniProt Q8N0X7, sequence (Q8N0X7 whole entry, looked up): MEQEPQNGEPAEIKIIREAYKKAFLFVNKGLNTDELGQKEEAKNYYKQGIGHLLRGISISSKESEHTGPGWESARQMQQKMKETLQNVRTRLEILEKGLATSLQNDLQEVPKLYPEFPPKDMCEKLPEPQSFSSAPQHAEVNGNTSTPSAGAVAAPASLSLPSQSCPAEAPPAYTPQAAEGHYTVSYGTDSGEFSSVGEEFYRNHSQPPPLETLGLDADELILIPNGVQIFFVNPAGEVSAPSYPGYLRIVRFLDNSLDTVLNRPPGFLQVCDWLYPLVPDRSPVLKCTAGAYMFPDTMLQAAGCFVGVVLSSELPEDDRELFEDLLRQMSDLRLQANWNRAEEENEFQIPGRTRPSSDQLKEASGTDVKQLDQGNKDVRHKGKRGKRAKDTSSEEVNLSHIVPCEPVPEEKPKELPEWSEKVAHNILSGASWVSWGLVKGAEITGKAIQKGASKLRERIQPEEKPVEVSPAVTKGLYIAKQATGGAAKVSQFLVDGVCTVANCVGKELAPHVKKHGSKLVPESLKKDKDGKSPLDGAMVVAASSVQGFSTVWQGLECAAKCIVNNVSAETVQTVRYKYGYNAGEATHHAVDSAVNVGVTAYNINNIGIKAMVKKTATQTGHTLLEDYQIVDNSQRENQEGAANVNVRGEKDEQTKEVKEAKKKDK
UniProt Q9H4I9, sequence (Q9H4I9 whole entry, looked up): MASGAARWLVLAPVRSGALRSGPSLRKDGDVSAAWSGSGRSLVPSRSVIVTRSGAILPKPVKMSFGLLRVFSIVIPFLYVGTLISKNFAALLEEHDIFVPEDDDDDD
UniProt Q9NRS6, sequence (Q9NRS6 whole entry, looked up): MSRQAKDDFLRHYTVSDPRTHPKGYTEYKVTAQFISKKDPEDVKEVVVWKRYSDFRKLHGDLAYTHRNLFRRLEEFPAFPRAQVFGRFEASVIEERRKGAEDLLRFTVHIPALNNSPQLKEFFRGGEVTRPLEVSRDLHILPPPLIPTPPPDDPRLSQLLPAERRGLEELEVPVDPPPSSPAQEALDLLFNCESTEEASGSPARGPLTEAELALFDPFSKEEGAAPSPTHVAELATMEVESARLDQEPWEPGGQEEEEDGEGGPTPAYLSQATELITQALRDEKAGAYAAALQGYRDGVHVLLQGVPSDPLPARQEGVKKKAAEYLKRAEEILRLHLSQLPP
UniProt Q8IWA5, sequence (Q8IWA5 whole entry, looked up): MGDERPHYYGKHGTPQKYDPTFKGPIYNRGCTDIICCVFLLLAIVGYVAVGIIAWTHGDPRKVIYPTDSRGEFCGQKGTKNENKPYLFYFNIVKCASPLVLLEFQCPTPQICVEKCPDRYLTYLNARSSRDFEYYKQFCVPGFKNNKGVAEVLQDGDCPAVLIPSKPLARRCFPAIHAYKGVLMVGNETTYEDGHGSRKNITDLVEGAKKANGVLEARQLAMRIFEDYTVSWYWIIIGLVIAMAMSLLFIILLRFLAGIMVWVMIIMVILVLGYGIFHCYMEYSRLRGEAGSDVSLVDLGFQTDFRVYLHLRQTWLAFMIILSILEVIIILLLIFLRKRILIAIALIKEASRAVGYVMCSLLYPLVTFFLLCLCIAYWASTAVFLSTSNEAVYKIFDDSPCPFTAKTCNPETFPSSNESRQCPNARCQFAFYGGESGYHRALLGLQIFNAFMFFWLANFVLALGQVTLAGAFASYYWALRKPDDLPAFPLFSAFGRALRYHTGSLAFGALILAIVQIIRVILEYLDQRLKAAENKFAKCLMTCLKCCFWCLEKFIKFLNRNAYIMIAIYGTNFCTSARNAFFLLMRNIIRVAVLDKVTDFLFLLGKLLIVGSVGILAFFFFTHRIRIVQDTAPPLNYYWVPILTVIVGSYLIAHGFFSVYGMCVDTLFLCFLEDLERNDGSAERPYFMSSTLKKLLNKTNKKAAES
UniProt Q9P016, sequence (Q9P016 whole entry, looked up): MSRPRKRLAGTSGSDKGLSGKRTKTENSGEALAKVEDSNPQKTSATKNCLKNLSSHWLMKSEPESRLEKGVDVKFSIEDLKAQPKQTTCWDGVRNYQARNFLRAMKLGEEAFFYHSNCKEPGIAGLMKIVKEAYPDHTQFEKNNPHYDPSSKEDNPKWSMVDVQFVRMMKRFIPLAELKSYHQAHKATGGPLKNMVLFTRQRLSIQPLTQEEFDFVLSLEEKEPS
UniProt Q8N357, sequence (Q8N357 whole entry, looked up): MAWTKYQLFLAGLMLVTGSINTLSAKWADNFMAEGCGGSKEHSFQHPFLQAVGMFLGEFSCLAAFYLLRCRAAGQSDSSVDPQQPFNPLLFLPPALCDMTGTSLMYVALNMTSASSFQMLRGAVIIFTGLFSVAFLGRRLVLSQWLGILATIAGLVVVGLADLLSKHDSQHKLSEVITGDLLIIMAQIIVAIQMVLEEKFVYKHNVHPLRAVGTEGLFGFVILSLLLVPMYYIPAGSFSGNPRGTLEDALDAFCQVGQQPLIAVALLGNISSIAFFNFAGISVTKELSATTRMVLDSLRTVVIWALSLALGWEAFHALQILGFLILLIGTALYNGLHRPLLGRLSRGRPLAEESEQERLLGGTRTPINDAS
UniProt Q93075, sequence (Q93075 whole entry, looked up): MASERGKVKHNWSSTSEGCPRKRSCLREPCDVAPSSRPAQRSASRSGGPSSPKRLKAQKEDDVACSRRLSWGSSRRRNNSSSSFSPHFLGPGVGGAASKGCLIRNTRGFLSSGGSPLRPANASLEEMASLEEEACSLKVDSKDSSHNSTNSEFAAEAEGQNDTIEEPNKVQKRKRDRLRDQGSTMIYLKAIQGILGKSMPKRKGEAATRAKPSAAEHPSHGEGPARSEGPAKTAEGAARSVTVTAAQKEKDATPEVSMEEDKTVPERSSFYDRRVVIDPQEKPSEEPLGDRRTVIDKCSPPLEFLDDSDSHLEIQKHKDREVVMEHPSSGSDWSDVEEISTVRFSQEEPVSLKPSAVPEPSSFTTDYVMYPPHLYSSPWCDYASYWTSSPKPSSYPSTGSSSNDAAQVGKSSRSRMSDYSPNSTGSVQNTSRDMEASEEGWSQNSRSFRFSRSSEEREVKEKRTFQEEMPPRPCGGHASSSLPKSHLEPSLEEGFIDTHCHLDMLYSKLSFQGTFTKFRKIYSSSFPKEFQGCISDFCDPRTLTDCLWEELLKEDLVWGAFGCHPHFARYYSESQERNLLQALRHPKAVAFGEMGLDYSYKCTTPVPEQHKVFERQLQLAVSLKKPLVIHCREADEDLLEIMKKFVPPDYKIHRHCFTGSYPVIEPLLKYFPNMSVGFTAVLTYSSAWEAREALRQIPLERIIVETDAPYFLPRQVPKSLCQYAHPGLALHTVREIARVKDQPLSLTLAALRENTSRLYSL
UniProt Q15527, sequence (Q15527 whole entry, looked up): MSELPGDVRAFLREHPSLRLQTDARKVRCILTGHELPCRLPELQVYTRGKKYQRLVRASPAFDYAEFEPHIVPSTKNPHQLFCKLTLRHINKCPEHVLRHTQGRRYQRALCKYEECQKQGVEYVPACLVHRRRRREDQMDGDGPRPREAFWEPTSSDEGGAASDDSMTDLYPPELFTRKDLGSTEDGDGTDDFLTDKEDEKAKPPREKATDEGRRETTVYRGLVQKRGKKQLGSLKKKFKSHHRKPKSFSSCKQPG
UniProt Q08170, sequence (Q08170 whole entry, looked up): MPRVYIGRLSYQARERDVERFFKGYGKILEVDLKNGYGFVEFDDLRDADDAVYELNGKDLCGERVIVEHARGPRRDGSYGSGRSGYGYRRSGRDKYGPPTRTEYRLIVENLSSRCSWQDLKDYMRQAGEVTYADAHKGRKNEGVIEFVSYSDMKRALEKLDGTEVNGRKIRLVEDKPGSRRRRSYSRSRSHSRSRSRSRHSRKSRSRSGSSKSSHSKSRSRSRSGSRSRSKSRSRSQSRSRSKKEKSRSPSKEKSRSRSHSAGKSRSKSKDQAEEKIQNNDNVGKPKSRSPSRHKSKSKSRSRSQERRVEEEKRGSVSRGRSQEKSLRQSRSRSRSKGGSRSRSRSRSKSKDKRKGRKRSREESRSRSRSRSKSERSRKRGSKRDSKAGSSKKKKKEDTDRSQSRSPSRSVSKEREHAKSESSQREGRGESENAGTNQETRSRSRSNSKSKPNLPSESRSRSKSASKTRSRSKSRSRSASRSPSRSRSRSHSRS
UniProt Q15005, sequence (Q15005 whole entry, looked up): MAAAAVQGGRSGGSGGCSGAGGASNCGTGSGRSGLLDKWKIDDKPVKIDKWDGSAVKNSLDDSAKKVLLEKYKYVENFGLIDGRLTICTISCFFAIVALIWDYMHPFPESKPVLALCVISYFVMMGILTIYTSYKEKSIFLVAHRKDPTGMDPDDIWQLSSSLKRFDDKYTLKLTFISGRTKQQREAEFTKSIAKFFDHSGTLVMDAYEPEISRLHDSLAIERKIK

log2 fold change, inactive:
SLC44A2 isoform 2 (UniProt Q8IWA5) -0.125
STK38L (UniProt Q9Y2H1) 0.004
SLC35F6 (UniProt Q8N357) -0.042
SRSF6 (UniProt Q13247) 0.096
TATDN2 (UniProt Q93075) 0.099
TENT5C (UniProt Q5VWP2) 0.094
TMBIM1 (UniProt Q969X1) -0.223
SNRNP40 (UniProt Q96DI7) 0.039
SPART (UniProt Q8N0X7) 0.027
SRSF4 (UniProt Q08170) 0.154
SMDT1 (UniProt Q9H4I9) 0.011
SNX1 (UniProt Q13596) 0.024
THADA (UniProt Q6YHU6) 0.09
SMARCB1 (UniProt Q12824) -0.247
TACC2 (UniProt O95359) -0.013
SRFBP1 (UniProt Q8NEF9) -0.057
SYNE1 (UniProt Q8NF91) -0.101
SNX15 (UniProt Q9NRS6) 0.098
SRCAP (UniProt Q6ZRS2) 0.009
THYN1 (UniProt Q9P016) 0
SURF2 (UniProt Q15527) -0.037
TANGO6 (UniProt Q9C0B7) 0.001
SPCS2 (UniProt Q15005) 0.044
